A number with no mark means an inactive call. Results filed as inconclusive are left out. Where a call stands in place of a potency, no number is given. Calls of active or inactive are those of the source. Calls follow the shape of the dose curve; as a rule, active = well fitted curve in the direction sought with a large enough effect in the repeat runs; inconclusive = weak or mixed curves; inactive = no such curve, though single readings can be large; an effect the other way counts as inactive or inconclusive.
What was measured:
[1] = qHTS RealTime-Glo MT Cell Viability Assay in HepG2 cells - 40 hour (AID 1224870); also: nearly all actives have a fitted effect of over 50% in size
Summary of the method: (§1)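 HepG2 cells mixed with RealTime-Glo MT reagents (NanoLuc plus cell-permeant prosubstrate) were seeded at 600 cells/well, incubated 5 h at 37 C/5% CO2, then pinned with compounds in DMSO; nonlytic luminescence tracked viability during 40 h treatment.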

[2] = A CellTox Green Cytotoxicity Assay to monitor cytotoxicity in HEK293 cells - 40 hour (AID 1224871); also: nearly all actives have a fitted effect of over 45% in size; also: potency is read from the fitted curve at half-maximal effect
Summary of the method: (§2)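 Seeding of HEK293 cells together with cytotoxicity dye preceded a 5 h incubation at 37 C/5% CO2. Test compounds in DMSO were then added and fluorescence monitored across 40 h.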

[3] = qHTS RealTime-Glo MT Cell Viability Assay in HEK293 cells - 16 hour (AID 1224872); also: top concentration of the series differs between compounds; nearly all actives have a fitted effect of over 50% in size
Summary of the method: (§3)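 Luminescence generated by NanoLuc from substrate produced by living HEK293 cells served as the viability signal. Each value reflects the reading at its stated time point during continuous 40 h compound exposure at 37 C.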

[4] = qHTS RealTime-Glo MT Cell Viability Assay in HepG2 cells - 8 hour (AID 1224873); also: nearly all actives have a fitted effect of over 55% in size
Summary of the method: as §1

[5] = qHTS RealTime-Glo MT Cell Viability Assay in HEK293 cells - 40 hour (AID 1224874); conditions: RealTime-Glo luminescence; max response: stronger effect = lower value; also: nearly all actives have a fitted effect of over 50% in size
Summary of the method: (§4)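 Tox21 screen in HEK293 using RealTime-Glo MT chemistry, with cells and reagent co-dispensed. Luminescence proportional to viable cell number was captured at intervals during 40 h compound exposure at 37 C.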

[6] = A CellTox Green Cytotoxicity Assay to monitor cytotoxicity in HEK293 cells - 24 hour (AID 1224875); also: nearly all actives have a fitted effect of over 45% in size; also: potency is read from the fitted curve at half-maximal effect
Summary of the method: as §2

[7] = A CellTox Green Cytotoxicity Assay to monitor cytotoxicity in HepG2 cells - 16 hour (AID 1224876); also: nearly all actives have a fitted effect of over 45% in size; also: potency is read from the fitted curve at half-maximal effect
Summary of the method: (§5)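 Nonlytic assay: viable cells exclude the dye, so fluorescence scales with cell death. HepG2 at 600 cells/well, compounds added after 5 h, signal read across 40 h.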

[8] = qHTS RealTime-Glo MT Cell Viability Assay in HepG2 cells - 32 hour (AID 1224877); also: nearly all actives have a fitted effect of over 55% in size
Summary of the method: (§6)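 Tox21 10K library screened in qHTS format on HepG2 cells carrying RealTime-Glo reagents. Compounds were added after a 5 h preincubation, and the luminescent signal from continuous culture was measured repeatedly during 40 h treatment.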

[9] = A CellTox Green Cytotoxicity Assay to monitor cytotoxicity in HepG2 cells - 24 hour (AID 1224878); also: nearly all actives have a fitted effect of over 45% in size; also: potency is read from the fitted curve at half-maximal effect
Summary of the method: as §5

[10] = A CellTox Green Cytotoxicity Assay to monitor cytotoxicity in HepG2 cells - 40 hour (AID 1224879); also: nearly all actives have a fitted effect of over 40% in size; also: potency is read from the fitted curve at half-maximal effect
Summary of the method: as §5

[11] = qHTS RealTime-Glo MT Cell Viability Assay in HEK293 cells - 0 hour (AID 1224880)
Summary of the method: as §4

[12] = A CellTox Green Cytotoxicity Assay to monitor cytotoxicity in HEK293 cells - 32 hour (AID 1224881); also: nearly all actives have a fitted effect of over 40% in size; also: potency is read from the fitted curve at half-maximal effect
Summary of the method: as §2

[13] = A CellTox Green Cytotoxicity Assay to monitor cytotoxicity in HepG2 cells - 0 hour (AID 1224882); also: nearly all actives have a fitted effect of over 35% in size
Summary of the method: as §5

[14] = A CellTox Green Cytotoxicity Assay to monitor cytotoxicity in HEK293 cells - 8 hour (AID 1224884); also: nearly all actives have a fitted effect of over 35% in size; also: potency is read from the fitted curve at half-maximal effect
Summary of the method: as §2

[15] = qHTS RealTime-Glo MT Cell Viability Assay in HepG2 cells - 16 hour (AID 1224885); also: nearly all actives have a fitted effect of over 50% in size
Summary of the method: as §6

[16] = qHTS RealTime-Glo MT Cell Viability Assay in HEK293 cells - 24 hour (AID 1224886)
Summary of the method: as §3

[17] = qHTS RealTime-Glo MT Cell Viability Assay in HEK293 cells - 8 hour (AID 1224887)
Summary of the method: as §4

[18] = A CellTox Green Cytotoxicity Assay to monitor cytotoxicity in HEK293 cells - 16 hour (AID 1224888); also: nearly all actives have a fitted effect of over 35% in size; also: potency is read from the fitted curve at half-maximal effect
Summary of the method: as §2

[19] = qHTS RealTime-Glo MT Cell Viability Assay in HepG2 cells - 0 hour (AID 1224889); also: nearly all actives have a fitted effect of over 50% in size
Summary of the method: as §6

[20] = A CellTox Green Cytotoxicity Assay to monitor cytotoxicity in HepG2 cells - 32 hour (AID 1224883); also: nearly all actives have a fitted effect of over 50% in size; also: potency is read from the fitted curve at half-maximal effect
Summary of the method: as §5

| Compound | Potency [1] | Potency [2] | Potency [3] | outcome [4] | max response [5] [%] | Potency [6] | Potency [7] | Potency [8] | Potency [9] | Potency [10] | outcome [11] | Potency [12] | outcome [13] | Potency [14] | Potency [15] | Potency [16] | Potency [17] | Potency [18] | outcome [19] | Potency [20] |
| --- | --- | --- | --- | --- | --- | --- | --- | --- | --- | --- | --- | --- | --- | --- | --- | --- | --- | --- | --- | --- |
| CCN(CCO)CCn1c(Cc2ccccc2)nc2c1c(=O)n(C)c(=O)n2C | inactive | inactive | inactive | inactive | -42.2 | inactive | inactive | inactive | inactive | inactive | inactive | inactive | inactive | inactive | inactive | inactive | inactive | inactive | inactive |  |
| Clc1ccc(C(Cl)(Cl)Cl)cn1 | inactive | 34.7 µM (active) | inactive | inactive | 1.5 | 34.7 µM (active) | inactive | inactive | inactive | inactive | inactive | 34.7 µM (active) | inactive |  |  | inactive | inactive |  | inactive |  |
| CCC1(c2ccccc2)C(=O)N(COC)C(=O)N(COC)C1=O | inactive | inactive | inactive | inactive | 2.07 | inactive | inactive | inactive | inactive | inactive | inactive |  | inactive | inactive | inactive | inactive | inactive | inactive | inactive | inactive |
| CC(=NC#N)N(C)Cc1ccc(Cl)nc1 | inactive | inactive | inactive | inactive | 8.58 | inactive | inactive | inactive | inactive | inactive | inactive |  | inactive | inactive | inactive | inactive | inactive | inactive | inactive | inactive |
| COc1ccc2c(C(=O)c3ccc(Cl)cc3)c(C)n(CC(=O)O)c2c1 | inactive | inactive | inactive | inactive | 3.79 | inactive | inactive | inactive | inactive | inactive | inactive | inactive |  | inactive | inactive | inactive | inactive | inactive | inactive |  |
| O=C(Cl)OCc1ccccc1 | inactive | inactive | inactive | inactive | 10.6 | inactive | inactive | inactive | inactive | inactive | inactive |  | inactive | inactive | inactive |  | inactive | inactive | inactive |  |
| BrCC1CO1 (configuration not stated) | inactive | inactive | inactive | inactive | 5.87 | inactive | inactive | inactive | inactive | inactive | inactive | inactive |  | inactive | inactive | inactive | inactive | inactive | inactive | inactive |
| COC1=CC(=O)O[C@@H](/C=C/c2ccccc2)C1 | inactive | inactive | inactive | inactive | -17.5 | inactive | inactive | inactive | inactive | inactive | inactive | inactive |  | inactive |  | inactive | inactive | inactive | inactive | inactive |
| CCCN1CCC[C@@H]2Cc3nc(N)ncc3C[C@H]21 | inactive | 16.9 µM (active) | inactive | inactive | 3.64 | 16.9 µM (active) | 21.3 µM (active) | inactive | 21.3 µM (active) | 21.3 µM (active) | inactive | 16.9 µM (active) |  | 19 µM (active) | inactive |  | inactive | 19 µM (active) | inactive | 21.3 µM (active) |
| CCC(C(N)=O)N1CCCC1=O (configuration not stated) | inactive | inactive | inactive | inactive | 6.54 | inactive | inactive | inactive | inactive | inactive | inactive | inactive |  | inactive | inactive | inactive | inactive | inactive | inactive |  |
| COC(=O)c1ccc(CBr)cc1 | inactive | inactive | inactive | inactive | 3.15 | inactive | inactive | inactive | inactive | inactive | inactive |  | inactive | inactive |  | inactive | inactive | inactive | inactive | inactive |
| O=C1CCCCC1Cl (configuration not stated) | inactive | inactive | inactive | inactive | 11.3 | inactive | inactive | inactive | inactive | inactive | inactive |  | inactive | inactive |  | inactive | inactive | inactive | inactive | inactive |
| C=C(Cl)CSC(=S)N(CC)CC | inactive | inactive | inactive | inactive | -15 | inactive | inactive | inactive | inactive | inactive | inactive |  | inactive | inactive | inactive | inactive | inactive | inactive | inactive | inactive |
| ClCCCCCCCl | inactive | inactive | inactive | inactive | 5.82 | inactive | inactive | inactive | inactive | inactive | inactive | inactive |  | inactive | inactive |  | inactive | inactive | inactive | inactive |
| CC(C)C(C)(N)C#N (configuration not stated) | inactive | inactive | inactive | inactive | -5.83 | inactive | inactive | inactive | inactive | inactive | inactive |  | inactive | inactive | inactive |  | inactive | inactive | inactive | inactive |
